Measured values reported in ChEMBL document CHEMBL1157539, “Thousands of chemical starting points for antimalarial lead identification” (Nature, 2010).

These molecules were tested on Plasmodium falciparum (assay: GSK_TCMDC: Inhibition of Plasmodium falciparum 3D7 in whole red blood cells, using parasite LDH activity as an index of growth. Test compounds present at 2uM).
Format: functional

| Structure (SMILES) | Inhibition |
| --- | --- |
| COc1ccc2nccc([C@@H](O)CN3CCC(NCc4ccc5c(c4)nnn5C(C)C)CC3)c2c1.O=C(O)C(=O)O | 100% |
| CCN(CC)CCn1c(=N)n(CC(O)c2ccc(Cl)c(Cl)c2)c2ccccc21.Cl (stereo not drawn) | 99% |
| CCOC(=O)NC1=NC(=N)N(OCCCOc2cc(Cl)c(Cl)cc2Cl)C(C)(C)N1 | 97% |
| CCc1c(C(=O)NC2CCC(N3CCC(c4ccccc4C)CC3)CC2)[nH]c2ccc(OC)cc12 (stereo not drawn) | 100% |

The molecules below were run on Plasmodium falciparum (assay: GSK_TCMDC: Inhibition of Plasmodium falciparum Dd2 in whole red blood cells, using parasite LDH activity as an index of growth. Test compounds present at 2uM).
Format: functional

| Structure (SMILES) | Inhibition |
| --- | --- |
| COc1ccc(C(=O)C2CCN(CCCCNC(=O)c3ccc(NC(=O)c4ccc(Cl)cc4)cc3)CC2)c(OC)c1 | 13% |
| O=C(Nc1cc(C(F)(F)F)cc(C(F)(F)F)c1)N1CCC(CCN2CCC(c3c[nH]c4ccccc34)CC2)CC1 | 16% |
| O=C(/C=C/c1ccc(Cl)c(Cl)c1)NCCCCCN1CCC(CCCNC(=O)Nc2ccc(C(F)(F)F)cc2)CC1 | 19% |
| CC1CCCCN1CCCNc1ncc2c(-c3ccc(NC(=O)Nc4cc(C(F)(F)F)ccc4F)c(F)c3)nn(C)c2n1.O=C(O)C(F)(F)F (stereo not drawn) | 97% |
| CC(=O)N1N=C(c2[nH]c3ccc(Br)cc3c2C)OC1c1ccccc1 (stereo not drawn) | 68% |
| CC(Cc1ccc(NC(=O)c2ccc(CC(C)NCc3ccc(Cl)c(Cl)c3)cc2)cc1)NCCc1cccc(Cl)c1 (stereo not drawn) | 33% |
| CCCCCCOc1ccc(C(=O)NCCCC2CCCN(CCCCCNC(=O)C=Cc3ccc(Cl)c(Cl)c3)C2)cc1 (stereo not drawn) | 12% |
| CS(=O)(=O)N(CC(O)Cn1c2ccc(Cl)cc2c2cc(Cl)ccc21)c1ccccc1 (stereo not drawn) | 98% |
| CN1CCCN(Cc2ccc(-c3cccc(NC(=O)c4ccc(F)cc4)c3)cc2)CC1.O=C(O)C(F)(F)F | 8% |
| COc1ccc(Cc2c(C)nc3nc(N)nc(N)c3c2C)cc1OC.Cl | 0% |
| Cc1[nH]c(C)c(-c2ccc(Oc3cccc(Cl)c3)cc2)c(=O)c1Br | 97% |
| COc1ccccc1C1CCN(CCCCNC(=O)c2ccc(/C=C/c3cc(Cl)cc(Cl)c3)cc2)CC1 | 30% |
| Cc1cc(OCCCN2CCCCC2)ccc1NC(=O)COc1ccc(Cl)cc1C(=O)c1cc(C#N)cc(C(F)(F)F)c1 | 7% |
| O=C(O)C(F)(F)F.c1ccc(CNCc2cccc(-c3ccc(-c4nc5ccccc5[nH]4)s3)c2)cc1 | 63% |
| O=C(Nc1ccc(-c2ccccc2)s1)N[C@H]1CCN(Cc2ccc(OCCCN3CCCCC3)cc2)C1 | 40% |
| CCOC(=O)N(C)/N=C/[C@H](CCc1ccccc1)NC(=O)[C@H](CC(C)C)NC(=O)c1cc2cccc(OC)c2o1 | 70% |
| CC(C)CC(C)NC(=O)C1Cc2c([nH]c3cc(Cl)ccc23)C2(CCN(CCc3ccccc3)CC2)N1 (stereo not drawn) | 65% |
| CC[C@H](NC(=O)c1c(CC2CCN(CC(C)=O)CC2)c(-c2ccccc2)nc2ccccc12)c1ccccc1 | 96% |
| N=C(N)Nc1nc(-c2cccc(NC(=O)Cc3ccccc3)c2)cs1 | 9% |
| O=C(/C=C/c1ccc(C(F)(F)F)cc1)NCCCCCN1CCN(C(=O)Nc2ccc(Cl)c(Cl)c2)CC1 | 0% |

| Structure (SMILES) | Inhibition |
| --- | --- |
| COc1ccc(CN2CCCN(Cc3cccc(NC(=O)c4cc5ccccc5s4)c3)CC2)cc1.O=C(O)C(F)(F)F | 32% |
| Cl.O=C1CSc2ccc(CNC3CCN(CCc4c(F)cnc5ccc(F)cc45)CC3)nc2N1 | 16% |
| CNC(=O)c1cc(S(=O)(=O)N2CCN(c3ccccn3)CC2)c(C)s1 | 52% |
| Cc1ccc(CNC(=O)c2cc3c(=O)n4cccc(C)c4nc3n(CCN3CCOCC3)c2=N)cc1 | 21% |
| COc1ccc(-n2cc(C(=O)c3cc(Br)ccc3O)cc(C#N)c2=O)cc1Cl | 23% |
| CN(C)C(CNC(=O)c1cc(-c2ccncc2)c(-c2cc3ccccc3[nH]2)o1)c1ccccc1.O=C(O)C(F)(F)F (stereo not drawn) | 62% |
| CCn1c(Sc2ccc([N+](=O)[O-])c(C#N)c2)nnc1-c1ccc(Cl)cc1 | 7% |
| CS(=O)(=O)CCNCc1cccc(-c2ccc3c(Nc4ccc(Oc5ccccc5)cc4)ccnc3c2)c1 | 96% |
| CCn1c(C)c(C)c2cc(C(=O)Nc3ccon3)ccc21 | 93% |
| O=C(N[C@H]1CCN(CCc2ccc(O[C@H]3CCNC3)c(F)c2)C1)c1ccc(Cl)c(Cl)c1.O=C(O)C(F)(F)F | 23% |
| O=C(CCCCCNC(=O)c1ccc(O)c(-c2ccc(Cl)c(Cl)c2)c1)NCCc1ccc(Cl)c(Cl)c1 | 20% |
| Fc1ccc2[nH]c(-c3ccc(-c4cccc(CN5CCN(c6ccncc6)CC5)c4)cc3)nc2c1.O=C(O)C(F)(F)F | 100% |
| O=C(/C=C/c1ccc(Cl)c(Cl)c1)NCCCCCN1CCC(C(=O)Nc2cccc(Cl)c2)CC1 | 0% |
| Cc1cnc(C[S+]([O-])c2nc3cc(C(F)(F)F)ccc3[nH]2)cc1OCc1ccccc1 (stereo not drawn) | 76% |
| Cc1ccccc1C1CCN(c2ccc(C(=O)Nc3ccccc3)cn2)CC1.O=C(O)C(F)(F)F | 94% |
| COc1ccc2nccc([C@@H](O)CN3CCC(NCc4ccc5c(c4)nnn5C(C)C)CC3)c2c1.O=C(O)C(=O)O | 40% |
| CCN(CC)CCn1c(=N)n(CC(O)c2ccc(Cl)c(Cl)c2)c2ccccc21.Cl (stereo not drawn) | 88% |
| CCOC(=O)NC1=NC(=N)N(OCCCOc2cc(Cl)c(Cl)cc2Cl)C(C)(C)N1 | 94% |
| CCc1c(C(=O)NC2CCC(N3CCC(c4ccccc4C)CC3)CC2)[nH]c2ccc(OC)cc12 (stereo not drawn) | 100% |
